Holding throughout (format): functional
The target in assay [1] is Solute carrier family 2, facilitated glucose transporter member 1 (Homo sapiens) (UniProt P11166). The assay is described as follows: ST_JUDE_LEISH: Cytotoxicity at 2uM final concentration against transgenic Leishmania Mexicana promastigotes LmGLUT1 that are glucose transport deficient and complemented with the human glucose transporter GLUT1. Activity is measured by DNA content using SYBR green in vitro.

Assay [2] has as its target Hexose transporter 1 (Plasmodium falciparum) (UniProt O97467). The assay is described as follows: ST_JUDE_LEISH: Cytotoxicity at 2uM final concentration against transgenic Leishmania Mexicana promastigotes LmPfHT that are glucose transport deficient and complemented with the Plasmodium falciparum hexose transporter. Activity is measured by DNA content using SYBR green in vitro.

Assay [3] deals with Glucose transporter (Leishmania mexicana) (UniProt O61059). The assay is described as follows: ST_JUDE_LEISH: Cytotoxicity at 2uM final concentration against transgenic Leishmania Mexicana promastigotes LmGT2 that are glucose transport deficient and complemented with the L. Mexicana glucose transporter 2. Activity is measured by DNA content using SYBR green in vitro.

As usually defined, the inhibition is the change of the read-out against control, counted positive when it falls.

Solute carrier family 2, facilitated glucose transporter member 1 (Homo sapiens), sequence (P11166 whole entry): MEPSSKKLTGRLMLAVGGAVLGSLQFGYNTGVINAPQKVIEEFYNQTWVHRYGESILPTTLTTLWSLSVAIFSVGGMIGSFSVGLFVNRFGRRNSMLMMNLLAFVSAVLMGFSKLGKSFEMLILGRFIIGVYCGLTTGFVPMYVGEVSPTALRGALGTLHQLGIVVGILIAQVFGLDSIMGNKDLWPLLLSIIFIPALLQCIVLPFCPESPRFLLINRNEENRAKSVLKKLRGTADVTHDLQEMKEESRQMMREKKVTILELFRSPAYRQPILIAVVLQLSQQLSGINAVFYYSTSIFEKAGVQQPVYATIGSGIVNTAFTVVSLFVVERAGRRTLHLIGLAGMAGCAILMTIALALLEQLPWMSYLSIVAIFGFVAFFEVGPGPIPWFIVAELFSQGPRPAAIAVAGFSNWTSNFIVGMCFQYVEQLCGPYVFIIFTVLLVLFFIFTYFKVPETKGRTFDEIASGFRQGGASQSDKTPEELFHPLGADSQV

With `COc1ccc(C)c(Nc2ccnc(Nc3ccc(-c4cnc[nH]4)cc3)n2)c1`, the inhibition in assay [1] was determined as 2.85%; in assay [2], 2.37%; in assay [3], 3.29%.
For `O=[N+]([O-])c1ccc(/C=N/Nc2cc(-c3ccccc3)nc3ccccc23)o1`, the inhibition in assay [1] amounted to 9.16%; in assay [2] it was 7.41%; in assay [3] it was 5.71%.
As to `COc1ccc2cc(C(c3nnnn3CC3CCCO3)N3CCc4ccccc43)c(=O)[nH]c2c1` (stereo not given), the inhibition in assay [1] came to 2.55%; in assay [2], 3.26%; in assay [3] it was 2.23%.
In the case of `OC1CCCN(Cc2ccc(-c3cccc(-c4nc5cc(F)ccc5[nH]4)c3)cc2)C1` (stereo not given), the inhibition worked out at 7.7% in assay [1], 7.1% in assay [2] and 5.69% in assay [3].
As to `c1cc(CNCCN2CCNCC2)cc(-c2cccc(-c3nc4ccccc4[nH]3)c2)c1`, the inhibition came out at 1.08% in assay [1], 1.4% in assay [2] and 0.14% in assay [3].
`N=C(N)NN=C1C=Cc2cccc3cccc1c23`: the inhibition is -1.8% in assay [1], 2.26% in assay [2] and -2.92% in assay [3].
Consider `CC1(CCc2ccccc2)N=C(N)N(Cc2ccccc2)C(=O)C1c1ccc(Cl)c(Cl)c1` (stereo not given), for which the results for the inhibition in assay [1], in assay [2] and in assay [3] were 3.32%, 2.08% and 0.94%, respectively.
The like results for `Cc1cccc(CNc2nc(C)cc(N[C@@H](Cc3ccccc3)C(=O)NCCc3ccccc3)n2)c1` were, in that order, 3.88%, 3.72% and 0.77%.
As for `O=C(NC1CC1)c1cnc(N2CCN(Cc3c(F)cccc3Cl)CC2)c(Cl)c1`, the results for the inhibition in assay [1], in assay [2] and in assay [3] were 12%, 1.02% and -3.18%, respectively.
As to `O=C(Nc1ccc(Cl)c(-c2nc3ccccc3[nH]2)c1)c1ccc(-c2ccc(Cl)cc2)o1`, the values for the inhibition in assay [1], in assay [2] and in assay [3] were 2.63%, 4.17% and 1.89%, respectively.
On to `O=C(N[C@@H](Cc1ccccc1)C(=O)NC1CCCc2ccccc21)c1ccc(O)c(-c2cccc(C(F)(F)F)c2)c1` (stereo not given in full), for which the inhibition in assay [1] was -3.38%; in assay [2], -1.1%; in assay [3], -1.61%.
Turning to `O=c1cc(NCCCNCc2cc3ccc(Br)cc3s2)[nH]c2ccccc12`, the values for the inhibition in assay [1], in assay [2] and in assay [3] were -0.97%, -0.27% and 0.6%, respectively.
For the compound `CSc1cccc(Nc2nc3ccc(S(=O)(=O)NC(C)C(C)C)cc3n2[C@H](C)C(C)(C)C)c1` (stereo not given in full), the inhibition in assay [1] came out at 6.73%; in assay [2] it was 6.18%; in assay [3] it was 6.54%.
In the case of `O=C(NC1CCC(N2CCC(Cc3ccc(F)cc3)CC2)CC1)c1cc2ccccc2[nH]1` (stereo not given), the inhibition in assay [1] stood at 0.56%; in assay [2], 0.08%; in assay [3], 0.47%.
For `CCN(CC)CCNc1ccnc2[nH]c3ccc(Cl)cc3c12`, the inhibition in assay [1] is 1.19%; in assay [2], -0.21%; in assay [3], -0.03%.
For the compound `CC(C)CC(C)NC(=O)C1Cc2c([nH]c3ccc(F)cc23)C2(CCN(Cc3ccccc3)CC2)N1` (stereo not given), the values for the inhibition in assay [1], in assay [2] and in assay [3] were 7.56%, 12.3% and 7.75%, respectively.
The like results for `CCNC(=O)NC1CCN(Cc2c(-c3cccs3)nc3ccccc3c2C(=O)N[C@@H](C)C2CCCCC2)CC1` were, in that order, 2.27%, 0.77% and -0.86%.
As to `Cc1[nH]c(C)c(-c2ccc(Oc3ccc(Cl)cc3)cc2)c(=O)c1C`, the inhibition in assay [1] is 11.4%; in assay [2] it was 30.5%; in assay [3] it was 1.29%.
As for `CS(=O)(=O)c1ccc(-c2cc(C(F)(F)F)nc(N[C@@H]3CCCC[C@H]3OCc3ccccc3)n2)cc1`, the values for the inhibition in assay [1], in assay [2] and in assay [3] were 1.33%, 1.84% and 1.66%, respectively.
As to `CCNc1cc(C(=O)N[C@@H](Cc2ccccc2)[C@H](O)CNCCc2ccccc2)cc(N2CCCCS2(=O)=O)c1`, the figures for the inhibition in assay [1], in assay [2] and in assay [3] were -0.52%, -0.67% and -3.28%, respectively.
Turning to `Oc1ccc(CCNCCCCCCNCCc2ccc(Br)cc2)cc1O`, the inhibition amounted to 3.51% in assay [1], 2.35% in assay [2] and 0.85% in assay [3].
With `O=C(Cc1ccc(Cl)cc1)NC1CCN(c2ccnc3cc(Cl)ccc23)C1` (stereo not given), the inhibition was -0.91% in assay [1], 0.24% in assay [2] and 0.26% in assay [3].
The like results for `Cc1ccc2[nH]c(-c3ccc(C=CC(=O)NCc4ccc(Cl)c(Cl)c4)cc3)nc2c1` were, in that order, 10.3%, 9.48% and 4.93%.
Consider `COc1cc(NC(=O)Nc2ccnc3ccccc23)cc(OC)c1`, for which the inhibition in assay [1] was 0.62%; in assay [2], -0.6%; in assay [3] it was 1.16%.
In the case of `COc1ccc2[nH]ccc(=NN=Cc3cccc(Cl)c3)c2c1`, the inhibition was determined as 15.1% in assay [1], 14.8% in assay [2] and 11.7% in assay [3].
With `O=C(Nc1ccc(OC2CCN(Cc3ccc(F)cc3)C2)c(Cl)c1)c1ccoc1` (stereo not given), the inhibition in assay [1] was 0.67%; in assay [2], 1.54%; in assay [3], 0.61%.
Turning to `CCN1CCC(N(Cc2ccc(-c3ccc(C(F)(F)F)cc3)cc2)C(=O)Cn2nc(C)c(=O)cc2SCc2ccc(F)cc2)CC1`, the inhibition in assay [1] came to 0.5%; in assay [2] it was 0.04%; in assay [3], 0.46%.
On to `CCOc1ccc(OCCCON2C(=N)N=C(N)NC2(C)C)cc1`, for which the values for the inhibition in assay [1], in assay [2] and in assay [3] were 1.93%, 0.06% and 0.05%, respectively.
Consider `CCCCc1ccc(NC(=O)Nc2cccc(CCNCc3ccccc3)c2)cc1`, for which the inhibition in assay [1] worked out at 11.8%; in assay [2], 11.4%; in assay [3], 10.2%.
The like results for `Cc1nc(N)nc(N)c1-c1ccc(Br)cc1` were, in that order, 9.9%, 8.21% and 7.53%.
Regarding `COc1cc(Cc2cnc(N)nc2N)cc(OCc2cccc(C(=O)O)c2)c1OC`, the values for the inhibition in assay [1], in assay [2] and in assay [3] were -0.05%, -2% and 1.03%, respectively.
Taken in the same sequence, the figures for `FC(F)(F)c1cccc(-c2cc(NCCCn3ccnc3)nc(-c3ccncc3)n2)c1` were -3.57%, -1.14% and -0.33%.
Consider `Cc1ccc2nc3ccccc3c(NCCN3CCN(C)CC3)c2c1`, for which the inhibition in assay [1] was determined as 39.1%; in assay [2], 50.6%; in assay [3], 21.1%.
For the compound `NC(=O)c1cccc(-n2ccc3cc(CNC4Cc5ccccc5C4)ccc32)c1`, the inhibition came to 21.9% in assay [1], 26.2% in assay [2] and 8.72% in assay [3].
As to `O=C(Cc1ccccc1)NC(c1ccco1)c1cc(Cl)c2cccnc2c1O` (stereo not given), the inhibition in assay [1] is -0.34%; in assay [2] it was -0.27%; in assay [3], -0.18%.
Consider `O=C(NC1CCCc2ccccc21)[C@@H]1CCCN1C(=O)c1ccc(O)c(-c2cccc([N+](=O)[O-])c2)c1` (stereo not given in full), for which the inhibition in assay [1] was found to be 2.69%; in assay [2], 1.92%; in assay [3] it was 2.82%.
Take `CCOC(=O)C(C(=O)OCC)c1nc(C)ns1`: the inhibition in assay [1] was -1.35%; in assay [2] it was 0.58%; in assay [3], 0.53%.
With `COc1ccc(-c2cnc3ccc(NCc4ccc(S(N)(=O)=O)cc4)nn23)cc1`, the values for the inhibition in assay [1], in assay [2] and in assay [3] were 3.11%, 3.14% and 12.6%, respectively.
Take `N=C(N)NC(=O)Nc1cc(Cl)c(Br)c(Cl)c1`: the figures for the inhibition in assay [1], in assay [2] and in assay [3] were 3%, 6.09% and 2.88%, respectively.
`COc1ccc(-c2cccc(NC(=O)c3cccc(Cl)c3)c2)cc1CN1CCN(C)CC1`: the values for the inhibition in assay [1], in assay [2] and in assay [3] were 11.2%, 12% and 7.77%, respectively.
The like results for `O=C(NCc1ccc(Cl)c(Cl)c1)c1cccc(C2CCCN(Cc3ccc4[nH]cnc4c3)C2)c1` (stereo not given) were, in that order, 0.36%, 2.01% and -0.63%.
For the compound `CCS(=O)(=O)c1ccc(OC)c(Nc2nccc(-c3c(-c4cccc(NC(=O)c5c(F)cccc5F)c4)nn4ncccc34)n2)c1`, the inhibition in assay [1] was 6.13%; in assay [2] it was 3.41%; in assay [3] it was 2.02%.
With `CS(=O)(=O)CCN(CCS(C)(=O)=O)Cc1ccc(-c2ccc3ncnc(Nc4ccc(OCc5cccc(F)c5)c(Cl)c4)c3c2)o1`, the inhibition in assay [1] stood at 2%; in assay [2] it was 2.02%; in assay [3], 2.35%.
As to `CCOc1ccc(C2CCN(CCCCNC(=O)c3ccc(NC(=O)c4ccc(Cl)cc4)cc3)CC2)c(Cl)c1`, the inhibition was 1.99% in assay [1], 4.55% in assay [2] and 1.92% in assay [3].
Take `COc1ccc(NC(=O)/C=C/c2ccccc2Cl)cc1OCCN1CCC(N(C)C)CC1`: the inhibition amounted to 2.23% in assay [1], 1.6% in assay [2] and 1.83% in assay [3].
As for `O=C(Nc1cccc(-c2cccc(-c3nc4ccccc4[nH]3)c2)c1)c1cccnc1`, the inhibition came to 2.95% in assay [1], 2.73% in assay [2] and 0.76% in assay [3].
As to `O=C(NC(c1ccc(Cl)cc1)c1ccc2cccnc2c1O)c1ccccc1` (stereo not given), the inhibition is 0.27% in assay [1], -0.02% in assay [2] and -2.91% in assay [3].
The like results for `Fc1ccc2[nH]c(-c3cccc(-c4cccc(CNCCc5ccncc5)c4)c3)nc2c1` were, in that order, 11.1%, 10.6% and 12.9%.
Regarding `Cc1cc(N2CCC(N(C)C)C2)nc(Nc2ccc(Cl)cc2)n1` (stereo not given), the inhibition in assay [1] stood at 4.11%; in assay [2], 3.16%; in assay [3], 4.87%.
With `O=C(Nc1ccc(Oc2ccccc2)cc1)N(Cc1ccc(-c2cccc(CN3CCNCC3)c2)cc1)C1CCN(Cc2ccccc2)CC1`, the figures for the inhibition in assay [1], in assay [2] and in assay [3] were 3.46%, 3.12% and 3.01%, respectively.
Turning to `CCN(CC)CCN(Cc1ccc(-c2ccc(C(F)(F)F)cc2)cc1)C(=O)Cn1cc(Cc2cnn(C)c2)c(=O)nc1/C=C/c1ccc(F)cc1`, the inhibition in assay [1] turned out to be 1.22%; in assay [2], 1.54%; in assay [3] it was 2.56%.
The like results for `CN1CCN(c2ccc(CNc3ccc4ncc(-c5cccc(OC(F)(F)F)c5)n4n3)cc2)CC1` were, in that order, -2.82%, -3.7% and -2.5%.
Turning to `Cc1cc(OCc2ccncc2)cc2c1C(=O)CC(C)(C)O2`, the inhibition in assay [1] was -0.52%; in assay [2] it was 2.18%; in assay [3] it was 0.39%.
The like results for `COc1ccc(CCNC(=O)c2ccccc2O)cc1-c1ccc(C(C)(C)C)cc1` were, in that order, 4.03%, 2.33% and 3.39%.
On to `CC(=O)N1N=C(c2cccs2)Sc2c1nc(-c1ccc(Cl)cc1)n2C(C)=O`, for which the figures for the inhibition in assay [1], in assay [2] and in assay [3] were 11.9%, 12.2% and 11.9%, respectively.
